Test results published in PubChem BioAssay AID1159580 (chemical genetic matrix, 2015).
Where “and” joins values, the source holds several entries; their conditions need not be identical. Equal entries are not always repeated. About 2,000 (36%) of roughly 5,500 compounds were called active. About 18% were inconclusive and are not listed. Cut-off read from the data, not from the text of the source: active = normalized growth mostly below about 0.91 (no sharp cut-off); inconclusive = no clear call, values can overlap the other calls; inactive = mostly above about 0.92. Some of the results follow.

Test: chemical genetic growth profiling, strain panel (AID 1159580);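 note: tested at 20 µM; growth read once vehicle control cultures reached saturation at 30 °C; 1 = growth at the plate median or of vehicle wells; lower values mean less growth of the strain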
Conditions: S. cerevisiae deletion strains, growth OD

Measured: normalized growth

CCCCOc1cc(C(=O)NCCN(CC)CC)c2ccccc2n1
inactive: locus YAL021C, strain ccr4, stronger effect = lower value 0.956 | locus YAL026C, strain drs2, stronger effect = lower value 0.986 | locus YAL030W, strain snc1, stronger effect = lower value 0.972 | locus YBL061C, strain skt5, stronger effect = lower value 0.97 | locus YBR009C, strain hhf1, stronger effect = lower value 0.97 | locus YBR021W, strain FUR4, stronger effect = lower value 1.02 | locus YBR023C, strain chs3, stronger effect = lower value 0.977 | locus YBR171W, strain sec66, stronger effect = lower value 0.947 | locus YBR229C, strain ROT2, stronger effect = lower value 1.01 | locus YBR231C, strain swc5, stronger effect = lower value 0.959 | locus YBR279W, strain paf1, stronger effect = lower value 0.998 | locus YCL011C, strain gbp2, stronger effect = lower value 0.987 | locus YCL016C, strain dcc1, stronger effect = lower value 1.01 | locus YCL029C, strain bik1, stronger effect = lower value 1.01 | locus YCL061C, strain MRC1, stronger effect = lower value 0.967 | locus YCL069W, strain vba3, stronger effect = lower value 0.984 | locus YCR088W, strain abp1, stronger effect = lower value 0.954 | locus YDL005C, strain med2, stronger effect = lower value 0.972 | locus YDL035C, strain GPR1, stronger effect = lower value 1.03 | locus YDL040C, strain nat1, stronger effect = lower value 0.96 | locus YDL074C, strain BRE1, stronger effect = lower value 1 | locus YDL101C, strain DUN1, stronger effect = lower value 1 | locus YDL134C, strain PPH21, stronger effect = lower value 1.03 | locus YDL185W, strain tfp1, stronger effect = lower value 1.01 | locus YDL192W, strain arf1, stronger effect = lower value 1 | locus YDR001C, strain nth1, stronger effect = lower value 0.933 | locus YDR069C, strain doa4, stronger effect = lower value 0.932 | locus YDR101C, strain arx1, stronger effect = lower value 1.01 | locus YDR137W, strain rgp1, stronger effect = lower value 1.02 | locus YDR159W, strain sac3, stronger effect = lower value 0.973 | locus YDR162C, strain NBP2, stronger effect = lower value 1.01 | locus YDR195W, strain ref2 0.932 | locus YDR297W, strain sur2, stronger effect = lower value 0.966 | locus YDR318W, strain mcm21, stronger effect = lower value 0.984 | locus YDR334W, strain swr1, stronger effect = lower value 0.925 | locus YDR335W, strain msn5, stronger effect = lower value 0.942 | locus YDR388W, stronger effect = lower value 0.995 | locus YDR392W, strain spt3, stronger effect = lower value 1.05 | locus YDR502C, strain sam2, stronger effect = lower value 0.996 | locus YEL003W, strain gim4, stronger effect = lower value 0.959 | locus YEL037C, strain rad23, stronger effect = lower value 0.968 | locus YEL061C, strain CIN8 (second series), stronger effect = lower value 0.941 | locus YEL061C, strain CIN8, stronger effect = lower value 1 | locus YER015W, strain faa2, stronger effect = lower value 0.973 | locus YER016W, strain bim1, stronger effect = lower value 1.01 | locus YER110C, stronger effect = lower value 1 | locus YER111C, strain swi4, stronger effect = lower value 0.966 | locus YER155C, strain BEM2 (second series), stronger effect = lower value 0.886 | locus YER155C, strain BEM2, stronger effect = lower value 0.998 | locus YER167W, strain BCK2, stronger effect = lower value 1 | locus YFR010W, strain ubp6, stronger effect = lower value 0.94 | locus YGL078C, strain dbp3, stronger effect = lower value 0.995 | locus YGL086W, strain mad1, stronger effect = lower value 0.992 | locus YGL167C, strain pmr1, stronger effect = lower value 0.939 | locus YGL173C, strain kem1, stronger effect = lower value 0.966 | locus YGL227W, strain vid30, stronger effect = lower value 0.956 | locus YGL240W, strain doc1, stronger effect = lower value 0.92 | locus YGL248W, strain PDE1, stronger effect = lower value 0.999 | locus YGL253W, strain hxk2, stronger effect = lower value 0.995 | locus YGR078C, strain PAC10, stronger effect = lower value 1 | locus YGR135W, strain pre9, stronger effect = lower value 0.977 | locus YGR252W, strain gcn5, stronger effect = lower value 0.914 | locus YHR013C, strain ard1, stronger effect = lower value 1.01 | locus YHR027C, strain rpn1, stronger effect = lower value 0.973 | locus YHR030C, strain SLT2, stronger effect = lower value 1.01 and 1.04 | locus YHR079C, strain IRE1 (second series), stronger effect = lower value 0.982 | locus YHR079C, strain IRE1, stronger effect = lower value 1.02 | locus YHR094C, strain hxt1, stronger effect = lower value 0.991 | locus YHR129C, strain ARP1, stronger effect = lower value 1.01 | locus YHR142W, strain chs7, stronger effect = lower value 0.974 | locus YHR200W, strain rpn10, stronger effect = lower value 0.998 | locus YIL066C, strain RNR3, stronger effect = lower value 1.01 | locus YIL073C, strain SPO22, stronger effect = lower value 1.03 | locus YIL125W, strain kgd1, stronger effect = lower value 0.997 | locus YIR030C, strain dcg1, stronger effect = lower value 0.993 | locus YJL092W, strain hpr5, stronger effect = lower value 0.979 | locus YJL095W, strain BCK1 (second series), stronger effect = lower value 0.966 | locus YJL095W, strain BCK1, stronger effect = lower value 0.988 and 1.04 | locus YJL115W, strain asf1, stronger effect = lower value 0.94 | locus YJL129C, strain trk1, stronger effect = lower value 0.939 | locus YJL134W, strain LCB3, stronger effect = lower value 1 | locus YJL154C, strain vps35, stronger effect = lower value 0.942 | locus YJL164C, strain tpk1, stronger effect = lower value 1 | locus YJL166W, strain qcr8, stronger effect = lower value 0.937 | locus YJL168C, strain set2, stronger effect = lower value 0.997 | locus YJL187C, strain SWE1 (second series), stronger effect = lower value 0.999 | locus YJR043C, strain POL32, stronger effect = lower value 1.02 | locus YJR066W, strain TOR1, stronger effect = lower value 0.968
